# Measurements taken from the antibiotic and cytotoxicity screens of Wong et al. (2023).
# The whole screen tested about 39,000 compounds, of which about 3,300 (8.5%) were called active. The list comes from a sample in which actives are over-represented; it also holds similar structures and randomly drawn compounds.
# Tested on: HepG2
# Assay: cytotoxicity call (relative viability < 0.9)
# Conditions: 10 µM
row,SMILES,cytotoxicity call
1,NCc1ccc(S(=O)(=O)O)cc1,inactive
2,C[C@H]1CN([C@@H](C)CO)C(=O)c2cc(NC(=O)Cc3ccccc3)ccc2O[C@@H]1CN(C)C(=O)Nc1ccc(C(F)(F)F)cc1,inactive
3,C[C@@H]1CN([C@H](C)CO)C(=O)Cc2cc(NC(=O)Cn3cnnn3)ccc2O[C@@H]1CN(C)S(=O)(=O)c1cn(C)cn1,inactive
4,COc1ccc(CN(C)C[C@H]2OCCCC[C@@H](C)Oc3ccc(NC(=O)Nc4cccc5ccccc45)cc3C(=O)N([C@@H](C)CO)C[C@H]2C)cc1,active
5,O=C(O)CCc1nc2ccccc2[nH]1,inactive
6,COc1ccc(-c2cnc3c(c2)C(=O)N([C@@H](C)CO)C[C@@H](C)[C@@H](CN(C)C(=O)Cc2ccccn2)O3)cc1,inactive
7,C[C@@H]1CCCCO[C@H](CN(C)Cc2ccc(Cl)c(Cl)c2)[C@@H](C)CN([C@H](C)CO)C(=O)c2cc(NC(=O)Cc3ccccc3)ccc2O1,active
8,C[C@@H]1CN([C@H](C)CO)C(=O)c2cc(C#CC3CCCCC3)cnc2O[C@H]1CN(C)C(=O)c1ccncc1,inactive
9,C[C@@H]1CN([C@H](C)CO)C(=O)c2cc(NS(=O)(=O)c3ccc(Cl)cc3)ccc2O[C@@H](C)CCCCO[C@H]1CN(C)S(=O)(=O)c1cccs1,inactive
10,COc1ccc([C@H]2C/C=C\C[C@H](c3cccc(Cl)c3)NC(=O)[C@@H](c3ccccc3)CC(=O)N2)c(OC)c1,inactive
11,O=C(N[C@H]1CCS(=O)(=O)C1)N1CCCCC1,inactive
12,C[C@@H]1CCCCO[C@H](CN(C)C(=O)Nc2cccc3ccccc23)[C@@H](C)CN([C@@H](C)CO)C(=O)c2cc(NC(=O)CCCN(C)C)ccc2O1,inactive
13,C[C@@H]1CN([C@@H](C)CO)C(=O)c2cc(NC(=O)Nc3ccc(C(F)(F)F)cc3)ccc2O[C@@H](C)CCCCO[C@@H]1CN(C)S(=O)(=O)c1cn(C)cn1,inactive
14,C[C@@H]1CCCCO[C@@H](CN(C)C(=O)Nc2ccccc2)[C@@H](C)CN([C@H](C)CO)C(=O)c2cc(NC(=O)Nc3ccc(F)cc3)ccc2O1,inactive
15,C[C@@H]1CN([C@H](C)CO)C(=O)c2cc(NC(=O)CCC(F)(F)F)ccc2O[C@@H](C)CCCCO[C@H]1CN(C)C(=O)C1CCCCC1,inactive
16,COc1ccc(NC(=O)N(C)C[C@H]2OCCCC[C@H](C)Oc3ccc(NS(=O)(=O)c4ccc(OC)cc4)cc3C(=O)N([C@H](C)CO)C[C@@H]2C)cc1,inactive
17,CCOC(=O)CCCCCC(=O)Nc1ccc2c(c1)C(=O)N([C@@H](C)CO)C[C@@H](C)[C@H](CN(C)S(=O)(=O)c1cccs1)OCCCC[C@H](C)O2,inactive
18,C[C@H](CO)N1C[C@H](C)[C@@H](CN(C)S(C)(=O)=O)OCCCC[C@H](C)Oc2ccc(NC(=O)c3ccncc3)cc2C1=O,inactive
19,COc1ccc(NC(=O)Nc2ccc3c(c2)C(=O)N([C@@H](C)CO)C[C@@H](C)[C@H](CN(C)S(=O)(=O)c2ccc(C)cc2)OCCCC[C@@H](C)O3)cc1,inactive
20,COc1ccc(S(=O)(=O)N(C)C[C@@H]2Oc3ccc(NC(=O)Cn4cnnn4)cc3C(=O)N([C@H](C)CO)C[C@@H]2C)cc1,inactive
21,Cc1c(CN2CCC(Nc3ncnc4sc(CC(F)(F)F)cc34)CC2)ccc2c1cc(C#N)n2Cc1cn[nH]c1,active
22,CN(C)CCCN1c2ccccc2CCc2ccccc21.Cl,active
23,C[C@@H]1CN([C@H](C)CO)C(=O)c2cc(NC(=O)Nc3ccccc3)ccc2O[C@@H](C)CCCCO[C@@H]1CN(C)C(=O)NC1CCCCC1,inactive
24,C[C@H]1CN([C@@H](C)CO)C(=O)CCCn2cc(nn2)CO[C@H]1CN(C)C(=O)c1ccc(N2CCN(C)CC2)cc1,inactive
25,C[C@@H]1CCCCO[C@H](CN(C)S(C)(=O)=O)[C@@H](C)CN([C@H](C)CO)C(=O)c2cc(NS(=O)(=O)c3cn(C)cn3)ccc2O1,inactive

row,SMILES,cytotoxicity call
1,O=C(CC(=O)N1CCOCC1)N1CCOCC1,inactive
2,Cc1noc(C)c1S(=O)(=O)Nc1cccc2c1O[C@H](CN(C)Cc1ccc(-c3ccccc3)cc1)[C@H](C)CN([C@@H](C)CO)C2=O,inactive
3,C[C@H](CO)N1C[C@H](C)[C@H](CN(C)C)Oc2cc(C#CCN(C)C)ccc2S1(=O)=O,inactive
4,C[C@@H]1CN([C@@H](C)CO)C(=O)Cc2cc(NC(=O)Nc3ccc(C(F)(F)F)cc3)ccc2O[C@H]1CN(C)Cc1ccc(-c2ccccc2)cc1,active
5,CC(=O)N1[C@H](Cn2cncn2)C[C@H]2CN(C(N)=O)CC[C@H]21,inactive
6,C[C@H](CO)N1C[C@H](C)[C@H](CN(C)C(=O)Nc2ccc(F)cc2)OCCCC[C@H](C)Oc2ccc(NC(=O)CCCN(C)C)cc2C1=O,inactive
7,NC(=O)c1ncn([C@H]2O[C@@H](COP(=O)(O)O)[C@@H](O)[C@@H]2O)c1N,inactive
8,[N-]=[N+]=Nc1ccccc1C[C@@]1(C(=O)NCc2ccccc2)N=C(c2ccc(OCCCO)cc2)O[C@@H]1c1ccccc1,inactive
9,CC1NC(=O)C2CCCN2C(=O)C(CC(N)=O)NC(=O)C2CSSCC(N)C(=O)NC3CSSCC(NC1=O)C(=O)NC(C(C)O)C(=O)NCC(=O)NC(C(=O)NC(Cc1ccc(O)cc1)C(=O)O)CSSCC(NC(=O)C(Cc1ccc(O)cc1)NC(=O)C(CCC(=O)O)NC3=O)C(=O)N2 (centres undefined),inactive
10,COc1ccc2c(c1)c(-c1ccccc1)nn2-c1ccc(C)cc1,inactive
11,C[C@@H]1CN([C@@H](C)CO)C(=O)c2cc(NC(=O)C3CCCCC3)ccc2O[C@H]1CN(C)C(=O)Nc1cccc2ccccc12,inactive
12,C[C@@H]1CCCCO[C@@H](CN(C)C(=O)Nc2cccc3ccccc23)[C@H](C)CN([C@@H](C)CO)C(=O)c2cc(NS(=O)(=O)c3ccccc3)ccc2O1,inactive
13,C[C@H](CO)N1C[C@H](C)[C@H](CN(C)S(=O)(=O)c2ccc(F)cc2)Oc2ncc(C#CC(C)(C)O)cc2C1=O,inactive
14,COCC#Cc1cnc2c(c1)C(=O)N([C@@H](C)CO)C[C@H](C)[C@@H](CN(C)S(=O)(=O)c1cn(C)cn1)O2,active
15,C[C@@H]1CN([C@H](C)CO)S(=O)(=O)c2ccc(C#CCC3CCCC3)cc2O[C@@H]1CN(C)C(=O)CN(C)C,inactive
16,O=C(C[C@@H]1CC[C@H]2[C@@H](COC[C@@H](O)CN2Cc2cc(F)ccc2F)O1)N[C@H]1CCN(Cc2ccccc2)C1,inactive
17,C[C@@H]1CN([C@H](C)CO)C(=O)Cc2cc(NC(=O)C3CCCCC3)ccc2O[C@@H]1CN(C)Cc1ccc(C(F)(F)F)cc1,active
18,COc1ccc(NC(=O)Nc2ccc3c(c2)C(=O)N([C@H](C)CO)C[C@@H](C)[C@H](CN(C)Cc2ccccc2)OCCCC[C@H](C)O3)cc1,active
19,C[C@H]1CN([C@@H](C)CO)C(=O)c2cc(NC(=O)Cn3cnnn3)ccc2O[C@@H]1CN(C)S(=O)(=O)c1cn(C)cn1,inactive
20,C[C@H](CO)N1C[C@H](C)[C@@H](CN(C)Cc2ccc(Cl)c(Cl)c2)Oc2ccc(NC(=O)Cn3cnnn3)cc2CC1=O,inactive
21,CCOC(=O)C(=O)c1csc(NC=O)n1,inactive
22,Cc1ccc(S(=O)(=O)Nc2cccc3c2O[C@H](CN(C)C(=O)Nc2cccc4ccccc24)[C@@H](C)CN([C@H](C)CO)C3=O)cc1,inactive
23,C[C@@H]1CN([C@@H](C)CO)C(=O)c2cccc(NC(=O)Nc3ccc(F)cc3)c2O[C@@H]1CN(C)Cc1ccc(-c2ccccc2)cc1,active
24,COc1nc(N)nc2c1ncn2[C@@H]1O[C@H](CO[P@@](=O)(N[C@@H](C)C(=O)OCC(C)(C)C)Oc2cccc3ccccc23)[C@@H](O)[C@@]1(C)O,active
25,CC(C)(C)[S@@](=O)N1Cc2cc(C(=O)NCc3ccc4c(c3)OCO4)nc(-c3cccc(-c4ccncc4)c3)c2[C@H]1CCO,inactive

row,SMILES,cytotoxicity call
1,C[C@H]1CN([C@@H](C)CO)C(=O)c2cc(NC(=O)CCCCCC(=O)Nc3ccccc3N)ccc2O[C@H]1CN(C)C(=O)Nc1ccc(C(F)(F)F)cc1,active
2,C[C@@H]1CN([C@@H](C)CO)C(=O)c2cc(NC(=O)Nc3cccc4ccccc34)ccc2O[C@@H]1CN(C)CC1CCCCC1,inactive
3,COc1ccc(NC(=O)N(C)C[C@@H]2Oc3ccc(NC(=O)CCN4CCOCC4)cc3CC(=O)N([C@H](C)CO)C[C@@H]2C)cc1,inactive
4,Cc1ccc(S(=O)(=O)N(C)C[C@@H]2Oc3ccc(NS(=O)(=O)c4ccccc4)cc3CC(=O)N([C@H](C)CO)C[C@H]2C)cc1,inactive
5,C[C@H](CO)N1C[C@H](C)[C@@H](CN(C)Cc2ccc(Cl)c(Cl)c2)Oc2ccc(NC(=O)Nc3cccc4ccccc34)cc2CC1=O,inactive
6,CO[C@H]1CN(C)C(=O)c2ccc(NS(C)(=O)=O)cc2OC[C@@H](C)N(C(=O)CN(C)C)C[C@@H]1C,inactive
7,COc1ccc(C#Cc2ccc3c(c2)[C@H]2[C@H](CCN2C(=O)Nc2ccc(C(F)(F)F)cc2)[C@@H](CO)N3C)cc1,inactive
8,O[C@H]1[C@H](O)[C@@H](O)[C@H]2O[C@@H]2[C@@H]1O,inactive
9,Cc1ccc(S(=O)(=O)Nc2ccc3c(c2)C(=O)N([C@H](C)CO)C[C@H](C)[C@@H](CN(C)Cc2ccc(Oc4ccccc4)cc2)O3)cc1,inactive
10,C[C@@H]1CN([C@@H](C)CO)C(=O)c2cccc(NS(=O)(=O)c3cn(C)cn3)c2O[C@@H]1CN(C)C(=O)Nc1ccc2c(c1)OCO2,inactive
11,Nc1cc2[nH]cnc2c(O)n1,inactive
12,COc1ccc(OCCN2CCC(C(=O)N[C@@H](c3ccc(F)cc3)c3ccc4ccccc4n3)CC2)cc1,active
13,C[C@@H]1CCCCO[C@@H](CN(C)CC2CCCCC2)[C@@H](C)CN([C@H](C)CO)C(=O)c2cc(NC(=O)Nc3cccc4ccccc34)ccc2O1,active
14,Cc1cccc(C(=O)O)c1O,inactive
15,CNCCC=C1c2ccccc2CCc2ccccc21.Cl,active
16,CC(=O)N1CCC(C(=O)O)CC1,inactive
17,COC(=O)Nc1nc2ccc(Sc3ccccc3)cc2[nH]1,active
18,O=C(c1ccncc1)N1C[C@H]2[C@@H](c3ccccc31)[C@H](CO)N2C(=O)CN1CCOCC1,inactive
19,C[C@H](CO)N1C[C@H](C)[C@H](CN(C)Cc2ccc(Oc3ccccc3)cc2)Oc2ccc(NC(=O)CCC(F)(F)F)cc2CC1=O,active
20,Cc1ccc(S(=O)(=O)N2C[C@H](O)COC[C@@H]3O[C@@H](CC(=O)NCc4ccc5c(c4)OCO5)CC[C@H]32)cc1,inactive
21,COc1ccc(CN(C)C[C@@H]2OCCCC[C@@H](C)Oc3ccc(NC(=O)NC4CCCCC4)cc3C(=O)N([C@H](C)CO)C[C@H]2C)cc1,inactive
22,O=C(CN1CCOCC1)NCC[C@H]1CC[C@H](NC(=O)Nc2ccccc2)[C@@H](CO)O1,inactive
23,C[C@@H]1CN([C@@H](C)CO)C(=O)c2c(c3ccccc3n2C)-c2ccccc2CO[C@H]1CN(C)Cc1ccc(Oc2ccccc2)cc1,inactive
24,O=C1/C(=C/c2cccs2)CCC/C1=C\c1cccs1,inactive
